According to publication PMC13494018:

What was measured:
[1] = molecular target: VTCN1, Q7Z7D3
[2] = molecular target: PDL1, Q9NZQ7
PDL1, Q9NZQ7, sequence (Q9NZQ7 whole entry): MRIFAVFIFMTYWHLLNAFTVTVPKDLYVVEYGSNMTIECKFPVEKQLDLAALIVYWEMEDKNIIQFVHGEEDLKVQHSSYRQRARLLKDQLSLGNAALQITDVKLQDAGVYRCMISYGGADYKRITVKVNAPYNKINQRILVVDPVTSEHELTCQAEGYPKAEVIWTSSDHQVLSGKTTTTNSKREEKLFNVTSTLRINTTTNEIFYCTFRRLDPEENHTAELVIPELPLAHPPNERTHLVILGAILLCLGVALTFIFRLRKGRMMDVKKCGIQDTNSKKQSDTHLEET

VTCN1, Q7Z7D3, sequence (Q7Z7D3 whole entry): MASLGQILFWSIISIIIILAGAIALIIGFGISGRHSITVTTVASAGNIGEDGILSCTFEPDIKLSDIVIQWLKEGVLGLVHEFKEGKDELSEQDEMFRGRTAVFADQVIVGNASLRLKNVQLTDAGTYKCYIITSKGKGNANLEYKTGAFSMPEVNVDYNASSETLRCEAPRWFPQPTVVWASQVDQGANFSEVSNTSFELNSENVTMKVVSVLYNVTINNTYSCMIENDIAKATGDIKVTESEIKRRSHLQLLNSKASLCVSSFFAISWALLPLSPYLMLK

Row | Binder | binding in a display sort [1] | binding in a display sort [2]
1 | d3r1_design_ppi_677_dldesign_0_cycle1_af2pred (protein) MEEKKKKIDEKLILAGELAKKNGLLGEIVAKKAIEEGRKAGITEFSEEAVEALKIAFAAGAAARAALAAALA | not found (inactive) | –
2 | d3r1_design_ppi_230_dldesign_0_cycle1_af2pred (protein) TLAESALKALKVIGKAAVEVAKELGEEVYKKVKKEVEKLLKEVESASPEERAKLAAEAAKKMQKKLEELEKLLKEKKKK | not found (inactive) | –
3 | d3r1_design_ppi_168_dldesign_0_cycle1_af2pred (protein) ANKEEAKKAATEGQDAMAELRALKKEGGDPEEIKKAGDKAIESYEKAGELDPSIKERADKMIEAAKKLTEEGIKASKEK | not found (inactive) | –
4 | d3r1_design_ppi_688_dldesign_0_cycle0_af2pred (protein) MEELAEKAAKTASAALKEYATEEEKEEAEKKSKEFEKLAEEGKKNPEKAEEVLKELLEKAKEYQKKLEEKEKKEKEE | not found (inactive) | –
5 | d3r1_design_ppi_578_dldesign_0_cycle1_af2pred (protein) MEELEEAKKRAEELKKEVEENKEKFKEASKEAQELADNSLKAIKAAFKYIEEKEEVENAKRAVEVAEENYKKAKELAEKLLKEK | not found (inactive) | –
6 | d3r1_design_ppi_340_dldesign_0_cycle1_af2pred (protein) EKEKVRKEAEKAIKKAKAAAKAAKAGKDLKAAEKAVKEAAKAAKAAVEAGDPELAEKVAKAAQEASTALNAALSKRLAA | not found (inactive) | –
7 | d3r1_design_ppi_121_dldesign_0_cycle0_af2pred (protein) DEALKTAEKAAKEVEELAKEAKEAGDEETAKGLEEMLEKIKELLEKAKKDPSKAKEYAKTAEAIAKVAKKNYEESLKKLKEEKE | not found (inactive) | –
8 | d3r1_design_ppi_121_dldesign_0_cycle1_af2pred (protein) MKALEEAKKAAEKVKKLAKEAKELGDEETAKGLKEMEEEIKKLYKKAKEDPSKAEEYAEIAKKIAEIAKKHYEESKKKLEKEKE | not found (inactive) | –
9 | d3r1_design_ppi_418_dldesign_0_cycle0_af2pred (protein) SEAEAVKATLKGAKETVKELKKEAEKNPEKAEEYAKEAEKIAKAAEKLAEKSSEEAKKEAKEVKEEAKEAKKLAKKIIEEKKAKE | not found (inactive) | –
10 | d8r1_design_ppi_1354_dldesign_0_cycle1_af2pred (protein) SRAAAAKAFGKAAVEQLKKLAKAAGAEEARKLAKQLQADFAAFAAAVPEVAAEFKAAAEAAKKAAEEVAKEQEAKAAAAAAA | – | not found (inactive)
11 | d3r1_design_ppi_123_dldesign_0_cycle1_af2pred (protein) DPAVETTKANGKALLTKVAKEAAEVAAKIDPAKAKEITDYAAKALKAGDVTEIAKAVKKVSEELEKYKKELEKKEKEA | not found (inactive) | –
12 | d8r1_design_ppi_860_dldesign_0_cycle0_af2pred (protein) DEAYELAAEALARASELRAAAAAARAARGAAGVAEAAALDAEAVRVLEEAAKKLKALGSGLGKNLEAAARRLAERAAAATAAARA | – | not found (inactive)
13 | d8r1_design_ppi_427_dldesign_0_cycle0_af2pred (protein) MSRIAAWVIAAISAAATDPAEADKVAARAAEEALANPEKADEALALAAETARAAGLDAATVDAAVARIRALVAAL | – | not found (inactive)
14 | d3r1_design_ppi_369_dldesign_0_cycle1_af2pred (protein) AVPAELREILSKQALAKMEELEKEAKEKADTPEGLEVMEEAAEWFREAAKGLRAAGDEETAKKMEEKAKELEELAKEKKEK | not found (inactive) | –
15 | d3r1_design_ppi_418_dldesign_0_cycle1_af2pred (protein) DKNEAIKNTLKGAEKAVKELKKEAIKDPEKAEEYAKRAEEIAKAAKELAKQGTEEAKEEAKKVEKEAKEAKKEAKKVVEEKKKKE | not found (inactive) | –
16 | d3r1_design_ppi_79_dldesign_0_cycle0_af2pred (protein) MTDEEIAKKLIEVAKKAKEEAEKKLKDDPEKVKKVKEIAEEAIKEAKKDPKKGPEALQKAAEEMEKLVKE | not found (inactive) | –
17 | d3r1_design_ppi_36_dldesign_0_cycle1_af2pred (protein) EEERLKEAEETYKKLLEELYKESLKEIEEAAKKGPEAAKKALEKAKAEFDEYEKGLLPEYAKEVKEKLEKEAEKLIKKAK | not found (inactive) | –
18 | d3r1_design_ppi_237_dldesign_0_cycle0_af2pred (protein) TPLEQLGKLVKEAKKAAKEAKELIKKGKAKEAAKLAREAAKKQIEKAKKIGEEYPEAKASAEAAAAYIEALAKEVEKEAKAAEA | not found (inactive) | –
19 | d3r1_design_ppi_688_dldesign_0_cycle1_af2pred (protein) AVENAKKAAEQATKALKAYATEEEKEEAEKKGKEFKKLAEEAKADPSKAEEVLNKLLKEAKEYDKKLEEKEKKEKEE | not found (inactive) | –

Row | Binder | binding in a display sort [1] | binding in a display sort [2]
20 | d3r1_design_ppi_123_dldesign_0_cycle0_af2pred (protein) SENDKITLEQAKKLLEKEAKRAAEVAEKIDKEKAKKIKKYAEEALKKGKLTELAKAVKKVSEELEKYEKKLKEEEEKA | not found (inactive) | –
21 | d8r1_design_ppi_1117_dldesign_0_cycle1_af2pred (protein) AAAEAQARALAAELLAEAFDDPELAARALALPPHHAAALAAGQIVAKKSDEEAAAAVARANQVHALAAAAAAAA | – | not found (inactive)
22 | d3r1_design_ppi_595_dldesign_0_cycle1_af2pred (protein) DLFKKGIEEAEKAYKKYPKLGLAVAQLVLAKYFLEAAKKSTPEEAKNYLEAAKLALEKSKELLKEVEAKLKAE | not found (inactive) | –
23 | d3r1_design_ppi_135_dldesign_0_cycle1_af2pred (protein) GSLEEYEKLLAENSKLAVEKATKAAKEEVKKKGTEEAAKEATKRLEALAKALKSSGFKGTKEEAEKAKEAAKKLEKEAKKIAK | not found (inactive) | –
24 | d3r1_design_ppi_175_dldesign_0_cycle1_af2pred (protein) GSAATLAATAAKLAVKSAKKEMEEAKKNPETGPERLEKYAEILEKAAKDAKATGTAEAKEAAKEAEKEAKKAKEEAKKLK | not found (inactive) | –
25 | d3r1_design_ppi_589_dldesign_0_cycle1_af2pred (protein) MEEDAKKAQEVADLLAKTAATGPAYADEAIAKTAEVLGPYFAEKLKKAIAAGPEEVKKMYDIVKQHAENIKAA | not found (inactive) | –
26 | d3r1_design_ppi_25_dldesign_0_cycle1_af2pred (protein) SMAAKSAELRAESRRESILAAARQFAAENPAQGPRALAKAEELVAKAKEFAAATKDPAEAAAFAAQQAEEFRAYLAALEAEAA | not found (inactive) | –
27 | d3r1_design_ppi_576_dldesign_0_cycle1_af2pred (protein) GEEEEKAKETIKKMEELAKKGAENPEKGKEYVAEAMRIGRETAKELSEEVGEKVLKKAEEIASEAMKKVLENKKKLA | not found (inactive) | –
28 | d3r1_design_ppi_404_dldesign_0_cycle0_af2pred (protein) SMTEIAQKAYEKAEEARKKMLKKAEEDPEARPKLPEIEALMKEAREKAVSAVVELLTKGESEEEAMKKAEEIIEEAKKEAEKIMK | not found (inactive) | –
29 | d3r1_design_ppi_541_dldesign_0_cycle1_af2pred (protein) MEEEKKKIEEEIEEVKEALKEAEKLFAKDPVAGAKYAENLAIALKKRGLSEEAINLAKEAAEKLKAEAEKVKAA | not found (inactive) | –
30 | d3r1_design_ppi_404_dldesign_0_cycle1_af2pred (protein) NKVEVAQKAYDKAKEAKEKMIKEAKENPEAKPKIPEIEALMKKAQEEAVGKAVELLDKGATPEEALKAAEKIIKEAEKKAKEIIE | not found (inactive) | –
31 | d8r1_design_ppi_92_dldesign_0_cycle1_af2pred (protein) ERERERAAIRALLATVDAEYAKAAKEGPEAADAGIERVAAAAAAAGALGPDTASAGRFAVGVYRTLAEKVKAAWAA | – | not found (inactive)
32 | d3r1_design_ppi_687_dldesign_0_cycle0_af2pred (protein) MKKEEEEKKKKEKLKKKVEEKKEELKELKKAKEELEKAIEKLKPLAEKDPRIKANAEAAKKAAEEELKKKEEELEKLKKELE | not found (inactive) | –
33 | d3r1_design_ppi_608_dldesign_0_cycle1_af2pred (protein) ATEEAKKYAEKAKELAKKAEEAAKKEGVEAGEEYLEKAKEEVLKAYKYAAESGDEEAKKAAEEALEAVEKAEKEIEKIKKEKE | not found (inactive) | –
34 | d3r1_design_ppi_53_dldesign_0_cycle1_af2pred (protein) ASEADRAQVRAEGMAEALKLRAEAAAPLLSPEAVAEIKALAEKMAADPENRDAYYAAAVALLDAALAAAKA | not found (inactive) | –
35 | d3r1_design_ppi_648_dldesign_0_cycle0_af2pred (protein) GEEAAKKSKEAEKALEEAKKILKEGGKEGEEKAKKLVEEKVKELKKWGKETGTGGEALAKILKEEFEKAKKEK | not found (inactive) | –
36 | d3r1_design_ppi_578_dldesign_0_cycle0_af2pred (protein) MEELEEARKRADELEKEVKKLEPLFKEASKEAAELAENAKKAIEAAKKFIEDKSQIELAQRAVDQAEKNLKLAKELMEKILKEK | not found (inactive) | –
37 | d3r1_design_ppi_130_dldesign_0_cycle0_af2pred (protein) SASEKANNELAAKLAVESAKKYLEEAEKLEKEDKEKAKKLLKEIAEKAEAGVKAFADSPEAPELKKLAEEAKAKIEEI | not found (inactive) | –
38 | d8r1_design_ppi_568_dldesign_0_cycle1_af2pred (protein) AARHLALAIRGVLKADDAGDAEAAAKAKALLAKAAAALAAGDEAAAKAYATQAAAVADPAYAPVAEAVAAAAAA | – | not found (inactive)
